Rows were chosen to be rich in hits. Some 7.7% of all compounds tested hit in one or more screens of this group.
Sm TGR inh = inhibitors of Schistosoma mansoni thioredoxin glutathione reductase; Potency, µM (top dose mostly 114 µM), inactives show at the top dose activity change, negative = inhibition, usual class: inhibitors; purified TGR, DTNB reduction, TNB absorbance 405 nm; Q962Y6; AID 485364; 3% of 360,000 active; further: potency means the concentration at half of the fitted maximal effect; nearly all actives have a fitted effect of over 60% in size
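TGR 20 nM + NADPH 100 uM (dispensed conc.), cpd preinc 15 min RT; start with NADPH (500 uM addition) then DTNB (15 mM addition). Kinetic TNB absorbance, 405 nm filter. Four-parameter Hill fit across titration.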
HCMV inh = human cytomegalovirus inhibition; AID 1259415; 4.5% of 410,000 active; HFF cells, HCMV-luciferase reporter, 72 h; stronger effect = lower value; activity change, negative = inhibition, % at 57.5 µM; in the data active means activity change below about -60%; inconclusive means no clear call, values can overlap the other calls; inactive means above about -39%
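Two compound doses tested in HFFs infected with HCMV-luciferase, MOI 1 PFU/cell, 72 h at 37C. Lysate luminescence read with OneGlo; data normalized against buffer-only and 10uM Salinomycin inhibitor controls.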
RE007 growth inh = less growth of the S. pombe RE007 Vpr strain | 0.21% of 360,000 active | S. pombe RE007 Vpr strain, BacTiter-Glo ATP luminescence, 24 h | Potency, µM (top dose mostly 92.2 µM), inactives show top-dose activity change, negative = less growth, actives largely listed as inhibitors | AID 651644; active means well fitted falling curve with a large enough effect; inconclusive means small, poorly fitted or top-dose-only effect; inactive means no such curve, though single readings can be large or run the other way; further: potency means the concentration at half of the fitted maximal effect; nearly all actives have a fitted effect of over 50% in size
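Fission yeast strain RE007, carrying one chromosomally integrated HIV-1 vpr copy, was seeded at OD 0.01 in PMG+AL medium with 23 nL pinned compound. After 24 h at 30 °C and 99% humidity, viability was read by BacTiter-Glo luminescence.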
Giardia FBPA inh = inhibitors of Giardia lamblia fructose-1,6-bisphosphate aldolase | A8B2U2 | purified Giardia FBPA | Potency, µM (series often up to 59.6 µM), for inactives: at the highest dose activity, negative = inhibition, most hits filed as inhibitors | 0.71% of 290,000 active | AID 2451; further: potency means the concentration at half of the fitted maximal effect; nearly all actives have a fitted effect of over 55% in size
Target sequence (A8B2U2 whole entry, looked up): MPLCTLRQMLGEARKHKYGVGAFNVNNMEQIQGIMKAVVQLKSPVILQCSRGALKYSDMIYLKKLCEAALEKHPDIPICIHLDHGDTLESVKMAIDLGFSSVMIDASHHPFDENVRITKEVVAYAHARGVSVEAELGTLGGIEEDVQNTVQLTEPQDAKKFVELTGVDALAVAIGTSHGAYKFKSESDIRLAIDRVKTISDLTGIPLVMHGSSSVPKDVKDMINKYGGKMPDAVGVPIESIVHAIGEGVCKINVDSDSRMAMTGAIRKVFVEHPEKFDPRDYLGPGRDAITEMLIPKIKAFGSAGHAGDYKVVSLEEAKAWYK
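Giardia FBPA (40 nM reagent) was preincubated 10 min at RT with compound (up to 57.5 uM final), then substrate plus GAPDH/TPI/NAD/arsenate coupling system with diaphorase/resazurin was added; resorufin fluorescence (525/598 nm) was read after 20 min.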
Tb PYK inh = blocks Trypanosoma brucei pyruvate kinase | Q57TT1 | TbPYK enzyme, Kinase-Glo Plus ATP luminescence, 45 min | Potency, µM (titrated, usually from 76.8 µM), inactives show top-dose activity, negative = inhibition, hits mostly inhibitors | 0.12% of 410,000 active | AID 624173; further: potency means the concentration at half of the fitted maximal effect; nearly all actives have a fitted effect of over 50% in size
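Readout: single end-point luminescence (Kinase-Glo Plus, 10 min). Reaction conditions were TbPYK/substrate plus 130 uM ADP, 45 min at RT, pH 7.2 TEA buffer. No-enzyme wells served as controls, and data were normalized before concentration-response fitting.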
FMDV inh = antivirals against foot and mouth disease virus; AID 1159524; FMDV antiviral cell-based qHTS; 1.2% of 410,000 active; Potency, µM (doses to about 57.9 µM), without a hit: at the top dose activity change, negative = inhibition, most hits filed as inhibitors; calls by dose curve; tested in HEK293T cells; further: read-out not given here; potency means the concentration at half of the fitted maximal effect; nearly all actives have a fitted effect of over 45% in size
Numbers without * were called inactive; ? = inconclusive; . = no result given; [ ] = dose if it differs, or a comment. Unless noted, the call rests on the fitted dose curve; in most records, active means well fitted curve in the direction sought with a large enough effect; inconclusive means small, poorly fitted or top-dose-only effect, or another doubt; inactive means no such curve, though single readings can be large; an effect the other way counts as inactive or inconclusive. On the % scale 0 is the no-effect control and ±100 the full control effect.

SMILES	Sm TGR inh	HCMV inh	RE007 growth inh	Giardia FBPA inh	Tb PYK inh	FMDV inh
Nc1ccc(/C=C/C(=O)c2ccco2)cc1	-24.6%	0.8	?	-8.6%	-3.6%	53.1%
Cc1ccc2cc(C3CC(c4ccco4)=NN3S(C)(=O)=O)c(Cl)nc2c1 (stereo not given)	11.2µM*	0.0	-6.0%	-6.9%	-5.2%	38.2%
CCCCN(C)C(=O)c1ccc2c(c1)NC(=O)C(CC(C)C)N2 (stereo not given)	-8.1%	21.8	.	.	0.3%	-5.5%
CC(C)=NOC[C@@H](O)COCc1ccco1	.	.	.	0.9%[12.9 µM]	.	.
CCCC(=O)NC(c1ccc(C)cc1)c1ccc2cccnc2c1O (stereo not given)	9.1%	.	?	?	-10.3%	-16.2%
O=C(Nc1ccc([N+](=O)[O-])cc1)Nc1nc(-c2ccc(Cl)s2)cs1	-14.3%	-99.9*	-7.3%	3.3%	-7.2%	?
CCC(=O)N1CCN(c2ccc(-n3c(=O)ccc4cnc5ccc(-c6cnc7ccccc7c6)cc5c43)cc2C(F)(F)F)CC1	.	-83.0*	.	.	.	.
COc1ccc(Cn2c(CNS(=O)(=O)c3ccc(Cl)s3)nc3cccnc32)cc1	8.3%	?	.	.	7.4%	64.7%
CC1=CC2OC3CC4OC(=O)C=CC=CC(C(C)O)OCC(O)C5(C)OC5C(=O)OCC2(CC1O)C4(C)C31CO1 (stereo not given)	.	-97.6*	-1.6%	.	0.5%	.
CCCSc1nsc(NC(=O)Nc2ccc(F)cc2F)n1	6.7%	-100.8*	4.2%	-17.9%	1.6%	7.4%
COc1cccc(CNC(=O)c2c(OC)cc(=O)n3c2CCN(C(=O)C2CC=CCC2)CC3)c1 (stereo not given)	.	.	.	.	.	1.6%
CC(c1ccccc1)C1C(C#N)=C(N)OC2=C1C(=O)CC(C)(C)C2 (stereo not given)	-25.6%	-64.8*	16.8%[3.69 µM]	1.3%	.	-8.3%
C/C(=N/NC(=O)c1cnccn1)c1ccncc1	4.8%	12.3	-5.7%	-0.6%	3.2%	21.7%
CCOC(=O)c1c(C)oc2c1c(C(c1cccnc1)N1CCOCC1)c(O)c1ccccc12 (stereo not given)	1.26µM*	221.2	9.2%	?	2.4%	?
N#C/C(=C\c1cccn1-c1ccccc1)C(=O)NC1CCCCC1	-12.4%	60.7	1.1%	0.8%	2.6%	-27.4%
O=C(CCS(=O)(=O)c1cc(Br)cc2c1N(C(=O)C1CC1)CC2)NCc1ccc(Cl)cc1	-0.4%	-22.7	.	.	-7.1%	22.7%
CC(=O)c1c(NC(=O)c2ccccc2)[nH]c(-c2ccccc2)nc1=S	0.4%	-84.2*	11.6%	11.8%	-6.8%	-9.2%
Cc1ccc(Cn2c(CNS(=O)(=O)c3cccc([N+](=O)[O-])c3)nc3cccnc32)cc1	-2.0%	-23.6	.	.	6.6%	58.5%
COc1ccc(-c2nnc(SCc3ncc(-c4ccccc4)o3)o2)cc1	39.8µM*	-14.6	16.6%	22.1%	-12.5%	-19.6%
Cc1ccccc1C(=O)Nc1nc(-c2nnn(-c3ccc(C(C)C)cc3)c2C)ns1	-9.5%	-32.6	.	.	-3.5%	-18.8%
CCOc1ccc(NC2=CC(=O)C(=O)c3ccccc32)cc1	.	?	?	.	-11.0%	7.1%
CCc1noc(C)c1C(=O)Oc1ccc(N(C)S(=O)(=O)c2ccccc2)cc1	-4.6%	-10.0	34.6%	.	-3.7%	17.8µM*
COc1ccccc1NC(=O)N(Cc1ccco1)Cc1cc2cccc(C)c2[nH]c1=O	-7.6%	14.2	4.6%	0.1%	-3.5%	-23.7%
Cc1cc(C)nc(-n2nc(C)c3c2N(Cc2ccccc2C)C(=O)CC3c2ccc(Cl)cc2)n1 (stereo not given)	3.4%	-10.1	.	.	4.2%	-15.9%
Cc1ccc(S(=O)(=O)NCCC2=CCCCC2)cc1C(N)=O	-2.2%	-74.9*	1.6%	.	-6.1%	10.9%
SMILES	Sm TGR inh	HCMV inh	RE007 growth inh	Giardia FBPA inh	Tb PYK inh	FMDV inh
CC(=O)n1c(Cl)c(NC(=O)CCl)c2ccccc21	?	-98.3*	-3.5%	1.8%	0.3%	31.6µM*
O=C(c1ccco1)N(CCC(c1ccccc1)c1ccco1)Cc1ccccc1 (stereo not given)	50.1µM*	-35.9	13.1%	1.3%	-8.6%	?
C[C@H]1[C@@H](NS(=O)(=O)c2cccc([N+](=O)[O-])c2)CC[C@@]23CCCN2C(=O)CCC[C@@H]13	.	10.7	.	.	.	.
CC(C)(CO)NC(=S)NCc1ccco1	25.1µM*	-35.5	-3.3%	?	-11.3%	-15.7%
Cc1ccc(Nc2c(-c3ccc(C)o3)nc3ncccn23)cc1	20µM*	-31.9	5.9%	2.4%	-14.9%	-15.4%
COC(=O)[C@@H]1CC(=O)N[C@@H]1c1ccc(OC(C)C)c(OC)c1	.	-16.8	.	.	.	.
Cc1ccc(S(=O)(=O)NCc2cccnc2)cc1C	-8.0%	-85.6*	-13.7%	3.7%	-8.2%	35.6%
COc1ccc(C(=O)/C=C/c2cc(OC)c(O)c(OC)c2)c(F)c1	50.1µM*	-96.1*	-27.5%	?	-6.5%	?
CCOC(=O)c1cnc2ccc(Br)cc2c1NCCCN1CCOCC1	44.7µM*	-25.2	-6.5%	5.9%	3.3%	-11.4%
CCN(CC)S(=O)(=O)c1ccc(C2=NOC3(C2)N(C)c2ccccc2C3(C)C)cc1 (stereo not given)	6.2%	-75.9*	2.7%	-3.8%	-7.0%	-26.8%
CC(C)Cc1nc(N2CCN(C(=O)c3ccccc3)CC2)c(C#N)c2c1CCC2	-8.7%	?	16.6%	5.3%	2.5%	?
COc1ccc2c(c1)c1ccc3c(c1n2C)C(=O)C=CC3=O	1.26µM*	1.9	.	?	?	28.2µM*
COc1cccc(CN2CCN(C3CCN(c4ccccc4F)CC3)CC2CCO)c1 (stereo not given)	22.4µM*	-21.4	-18.3%	0.9%	-6.8%	-4.3%
COc1cc([C@H]2c3cc4c(cc3[C@@H](O)[C@@H]3COC(=O)[C@H]23)OCO4)cc(OC)c1OC	.	.	.	-1.6%[21.7 µM]	.	.
Clc1cccc(-c2ccc(C3Nc4cccc5cccc(c45)N3)o2)c1	.	.	.	.	-2.3%	1.9%
